TWEAK Fn14 block – inhibitors of TWEAK-Fn14 signaling, primary screen, luciferase reporter cells, uHTS | inhibition, % at 10 µM | TWEAK-stimulated Fn14 reporter cells, luciferase luminescence, 8 h | 2% of 360,000 active; in the data active = inhibition above about 50%
CF NFkB block – inhibitors of PAF-induced NF-kB signaling, primary screen, cell-based, GFP fluorescence, uHTS; AID 588850, 2011; inhibition, % at 5 µM; 0.86% of 360,000 active; KKLEB NF-kB-GFP reporter, GFP fluorescence overnight;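 active = at least 50% inhibition at 5 µM, scaled per plate between neutral and stimulator controls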;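 note: PAF is a Pseudomonas aeruginosa culture filtrate used as stimulus; plate controls were PAF-stimulated DMSO wells for no effect and unstimulated DMSO wells for full effect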
HIF-2a block – HIF-2a reporter inhibitors, primary screen, luminescence, 786-0 RCC cells; 786-0 RCC cells HIF-2a reporter, luciferase luminescence, overnight; inhibition, % at 18.8 µM; 0.72% of 360,000 active; AID 624352, 2012;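 active = inhibition of the luminescence signal of 40% or more relative to plate controls, in a single-dose primary screen at 18.75 µM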
TROY signal inh – inhibitors of TROY-driven NF-kB signaling, primary screen, Q293 LMP1-TROYcd cells, NF-kB luciferase, uHTS | 0.98% of 360,000 active | inhibition, % at 10 µM | Q293 LMP1-TROYcd NF-kB luciferase reporter, 4 h;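 active = compounds whose plate-normalised and pattern-corrected inhibition of the luciferase reporter signal at the single screening dose is 50% or more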
Peg3 prom inh-1 – Peg3 promoter-driven luciferase inhibitors, primary screen, cell-based, HeLa, luciferase luminescence; AID 588405, 2011; 1.7% of 360,000 active; inhibition, % at 20 µM; HeLa PEG-Prom luciferase reporter, overnight;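 active = inhibition of at least 50% at 20 µM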
KKLEB tox – cytotoxicity in KKLEB CF airway cells, primary screen, cytotoxicity control for CF NF-kB inhibitor project, cell-based, uHTS, fluorescence assay plates; activity change (cytotoxicity), % at 5 µM; AID 602141, 2011; 0.36% of 360,000 active; KKLEB CF airway cells viability, ATPlite luminescence, overnight; stronger effect = lower value; cells stimulated with P. aeruginosa culture filtrate;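 active = corrected activity change at or below -50% at 5 µM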
Peg3 prom inh-2 – Peg3 promoter reporter inhibitors, retest, confirmation, cell-based, HeLa, luciferase reporter, single concentration. shares compounds with Peg3 prom inh-1. HeLa PEG-Prom luciferase reporter, luminescence, overnight. inhibition, % at 20 µM. 84% of 1,300 active. AID 602417, 2012;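 active = at 20 µM dose, 40% or more inhibition averaged across four replicates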
* = called active by the depositor; · = no result given. An excerpt weighted towards active compounds, which were near 4% of everything screened.

SMILES	TWEAK Fn14 block	CF NFkB block	HIF-2a block	TROY signal inh	Peg3 prom inh-1	KKLEB tox	Peg3 prom inh-2
CCOc1ccc(/C(O)=C2\C(=O)C(=O)N(c3ccccn3)C2c2ccccc2F)c(C)c1 (stereo not given)	2.4	13.8	-77.3	-7.8	-7.7	-4.2	·
C=C[C@]1(C)C=C2CC[C@H]3[C@@](C)(CCC[C@@]3(C)C(=O)O)[C@@H]2CC1	-16.3	15.9	13.9	31.7	5.6	-8.0	·
O=C(CNC(=O)c1cccc(Br)c1)N/N=C/c1cccs1	-11.7	-23.5	-5.0	3.4	2.7	2.7	·
CCN1C=CC(=C2C(=O)c3ccccc3C2=O)C=C1	101.3*	-11.3	87.2*	67.8*	97.3*	-45.6	89.7*
OCCN1CCN(C2CCC(c3ccc(F)cc3)c3ccc(F)cc32)CC1 (stereo not given)	-13.1	45.1	-18.5	-14.2	56.1*	-35.1	72.6*
COc1ccc(/C=C2\SC(=NCc3ccccc3)NC2=O)cc1	14.3	31.5	-19.2	6.5	-18.7	-39.2	·
Cc1ccc(C(=O)N(CCCN(C)C)c2nc3ccc(Cl)cc3s2)cc1C	-22.3	30.7	-28.9	-55.3	56.4*	-21.3	92.7*
Cc1ccccc1NC(=O)Nc1nc(CN)cs1	7.8	-20.7	8.3	9.6	-2.1	7.4	·
Nc1cc(=O)[nH]c(SCC(=O)NC2CCCCCCC2)n1	-3.0	-39.4	-4.0	0.6	-16.1	4.3	·
Brc1ccc(N/N=C(/N=Nc2nn[nH]n2)c2ccccc2)cc1	27.6	23.2	-57.3	-45.8	70.4*	-3.5	63.8*
CC(=O)c1cccc(-c2ccnc3c2CC(C(=O)Nc2cccc(NS(C)(=O)=O)c2)O3)c1 (stereo not given)	-20.5	-9.2	28.1	6.5	58.6*	-1.1	56.6*
CC(C)c1ccc(NC(=O)Nc2nc(C(C)N)cs2)cc1 (stereo not given)	-4.6	0.5	3.7	26.7	85.6*	-0.1	90.2*
CCOc1cc(C2c3c(oc4cc(C)c(Cl)cc4c3=O)C(=O)N2Cc2ccco2)ccc1O (stereo not given)	-39.2	19.3	12.8	-10.7	67.0*	0.0	17.4
CC(C)c1c(C(=O)N/N=C/c2ccc(OCc3ccccc3)cc2)nnn1-c1nonc1N	-34.5	2.5	-13.8	-19.3	-49.2	-33.7	·
CCCCNC(=O)c1nc(C2CCN(S(=O)(=O)c3ccc(S(C)(=O)=O)cc3)CC2)oc1-c1ccccc1	·	·	8.2	·	·	·	·
Cc1ccccc1NC(=O)Nc1nc(C(N)C2CCCCC2)cs1 (stereo not given)	-51.6	17.6	1.6	-2.6	85.7*	-13.8	80.6*
O=C(OCC(=O)N1CCCc2ccccc21)c1cc(Br)ccc1O	-2.4	-27.4	4.8	3.0	-11.0	13.9	·
Cc1ccc2cccc(OCC(=O)Nc3cccc(S(=O)(=O)N4CCCC4)c3)c2n1	38.2	2.0	6.4	35.4	64.4*	-18.5	64.1*
C(=N\Nc1nc(-c2ccccc2)cs1)/c1ccncc1	-8.0	-24.1	-235.6	-13.6	-239.3	17.3	·
COc1cc(SC)ccc1C(=O)Nc1ncc(C)s1	100.4*	-9.6	48.9*	83.1*	77.2*	-53.3*	60.8*
COc1cc(NC(=O)Nc2nc(C(N)CCc3ccccc3)cs2)cc(OC)c1OC (stereo not given)	39.1	-21.6	-21.7	39.0	73.9*	5.7	82.6*
c1ccc(COc2ccc(-c3cc4nc(NCCOc5ccccc5)ccn4n3)cc2)cc1	41.9	-15.6	-66.8	-2.4	12.8	1.6	·
Cc1cc(C)nc(NC(=O)c2c(F)c(F)c(F)c(C(=O)Nc3cc(C)cc(C)n3)c2F)c1	14.4	11.9	32.4	-1.8	90.5*	-29.4	72.3*
O=C(NCCCN1CCCC1)Nc1ccc(F)cc1	-32.3	9.4	6.6	-6.1	4.1	1.4	·
CN(C)c1ccc(C=O)c(Oc2ccccc2)c1	-34.9	10.5	-32.6	-16.3	-23.7	-0.3	·
SMILES	TWEAK Fn14 block	CF NFkB block	HIF-2a block	TROY signal inh	Peg3 prom inh-1	KKLEB tox	Peg3 prom inh-2
C[C@H](NC(=O)N1CCn2c1nc1ccccc12)C(=O)N1CCCCC1	3.9	6.7	-7.7	14.0	-5.6	-3.2	·
COc1cc(OC)cc(-c2noc([C@@H]3O[C@H](CO)[C@@H](O)[C@H]3O)n2)c1	-14.9	15.7	-4.9	-14.9	3.8	2.2	·
Cc1cc(=O)oc2cc(OC(=O)c3nn(C(C)C)c(=O)c4ccccc34)ccc12	15.3	11.5	13.3	-3.3	7.1	13.9	·
CCCCC1C(=O)N(c2ccccc2)N(c2ccc(O)cc2)C1=O (stereo not given)	84.4*	82.5*	95.5*	55.4*	101.3*	29.0	73.6*
Cc1ccc(S(=O)(=O)c2ccc(C)cc2)cc1	0.4	7.7	-6.8	-7.0	3.3	2.0	·
c1cncc(Nc2c3ccccc3nc3ccccc23)c1	-35.0	-45.8	29.4	-19.1	28.0	-9.0	·
COc1ccc(C2NCCc3c2[nH]c2ccccc32)cc1COc1ccc(F)cc1 (stereo not given)	-15.4	33.4	6.6	-9.9	96.7*	-27.7	98.0*
CN(C)S(=O)(=O)c1ccc(-c2csc(N/N=C/c3ccc(O)cc3)n2)cc1	98.7*	82.4*	23.3	68.7*	96.0*	-9.4	98.5*
O=C(/C=C/c1ccc2ccccc2n1)N1CCN(S(=O)(=O)c2ccccc2F)CC1	5.1	35.8	34.7	-0.4	50.2*	-23.1	38.8
CCCCCCCCCC[N+](C)(C)CC/C=C1/c2ccccc2Sc2ccc(Cl)cc21	5.1	23.2	49.1*	-40.9	107.5*	-21.2	99.5*
CCOc1cc(CNCCO)cc(Br)c1OCc1ccccc1Cl	-1.9	13.4	8.3	14.8	105.8*	-5.7	74.2*
COc1ccc(S(=O)(=O)/N=C2\C=C(Nc3ccc(O)cc3)C(=O)c3ccccc32)cc1	101.5*	100.7*	1.2	35.3	104.2*	-73.8*	97.8*
COc1ccccc1C(=O)Nc1ccccc1N1CCOCC1	-4.5	-0.3	-10.2	-20.2	4.0	-5.1	·

Screening data (PubChem)
